The record followed here is PubChem BioAssay AID2417 (National Center for Advancing Translational Sciences (NCATS), 2010).

Hit rate of the full screen: of about 140,000 compounds, about 4,300 (3.1%) were called active. Roughly 21% stayed inconclusive and do not appear here.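 The calls were made as follows: active = readout at or below -70, meaning at least 70% loss of cells showing the perinucleolar compartment, a nuclear body marking cancer cells; inconclusive = readout between -30 and a set limit; inactive = the rest.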 Shown is part of a subset that was picked to be rich in actives.

This assay can be described thus: High Content Assay for Compounds that inhibit the Assembly of the Perinucleolar Compartment. Particulars: PC3M PTB-GFP, PNC prevalence imaging, 16 h; at 10 µM; active compounds read low. The source says: High Content Assay for Compounds that inhibit the Assembly of the Perinucleolar Compartment NIH Chemical Genomics Center [NCGC] NIH Molecular Libraries Probe Centers Network [MLPCN] MLPCN Grant: MH082371-01A2 Assay Submitter (PI): Sui Huang, Northwestern University, Feinberg School of Medicine, Cell and Molecular Biology, Chicago, Illinois. The perinucleolar compartment (PNC) is a non-membrane-bound nuclear subdomain that is associated with but structurally distinct from the nucleolus. The PNC is a heritable trait, in which the number of PNCs per cell in daughter cells often mimics that of their mother cells. The PNC is heterogeneous in shape, is stable through interphase, disassembles during mitosis, and reassembles in early G1. The PNC is concentrated with newly synthesized RNA polymerase III (pol III) RNAs (MRP RNA, RNAse P H1 RNA, hY RNAs[hY1, 2, 5], Alu RNA, and SRP [7SL] RNA) and RNA binding proteins (nucleolin, PTB, CUG-BP, KSRP, Raver1, Raver2, and Rod). […] Extensive in vitro studies have shown that the PNC is unique to tumor cells and preferentially forms in tumor cells derived from solid tissues. Examination of cancer cell lines from various origins and malignant capacities has shown that PNC prevalence correlates with the malignancy of tumors and has the potential to be developed as a pan-cancer prognostic marker. […] Although the PNC is associated with a DNA locus and a handful of components have been identified, much remains to be investigated regarding the structure and function of the PNC and its mechanistic link to cancer. We have previously shown that PNC prevalence reduction is a valid strategy to identify compounds that can be used to study the structure and function of the PNC. It is necessary, however, to create a screening platform that is able to test a large number of compounds in an automated fashion. Here we report the development and robustness of an automated whole-cell phenotypic image-based screening assay that is capable of identifying such compounds.
PNC High Content Imaging Assay Procedure: 1. Cells at a density of 75-90% confluency in T175 flasks were harvested using 7 ml TrypLE Express cell dissociation reagent. After dissociation (5 minutes room temperature incubation) 10 ml of complete media was added to the TrypLE/cell suspension. The liquid was transferred to a 50 ml Conical tube and cells were pelleted at 1000 RPM for 5 min. Supernatant was removed and cells were resuspended to a final density of 150-200 cells/ul in complete media. 2. Cells were plated in 5 ul volume (750-1000 cells/well) into 1536 well Black uclear Aurora Low Base plates and allowed to recover and adhere at 37 C in a humidified 5% CO2 incubator for 4 hours. 3. After 4 hour incubation, compound libraries (23 nl of […] in columns 5-48) were transferred to the plates in duplicate using a 1536 well pintool. Camptothecin positive control (59 uM final) was added to column 2 and 1:3 dilutions of camptothecin was added to column 3. DMSO negative controls were present in columns 1 and 4. 4. After a 16 hour incubation in the 37 C incubator, cells were fixed by the addition of 4 ul of 6% EM grade paraformaldehyde (containing 0.1% triton X 100) directly to the cells. The plates were incubated at room temperature for 20 minutes. The liquid was removed using a 32 channel Kalypsys aspirator and the fixed cells were washed twice with 5 ul PBS followed by a final addition of 5 ul PBS containing 1 ug/ml Hoechst 33342. 5. Fixed plates were sealed and sotred at 4C until imaged. 6. Plates were imaged on an InCell 1000 automated microscope using a 20 x objective, a standard FITC filter set, no camera binning, and an exposure time of ~100-150 msec/well. 7. Data analysis. PNC prevalence was determined using the Multitarget analysis module from InCell Workstation software (V3.5 ) and analysis was run on a quad core workstation using the Incell Developer Toolbox (V1.7). […]
Take `Cc1cc(=O)n2nc(N3CCCC(C(=O)NCCC4=CCCCC4)C3)sc2n1` (stereo unspecified): the activity change (PNC), negative = inhibition is 6.76% (inactive).

As for `CC(C)(C)CC(C)(C)NCC(O)COCCOc1ccc(Br)cc1` (stereo unspecified), the activity change (PNC), negative = inhibition was 6.23% (inactive).

With `CCn1c(/C=N/NC(=O)c2ccc(OC)cc2)nc2ccccc21`, the activity change (PNC), negative = inhibition is 27.2% (inactive).

For the compound `CCCc1[nH]nc2c1C(C1CC=CCC1)C(C#N)=C(N)O2` (stereo unspecified), the activity change (PNC), negative = inhibition is 26.7% (inactive).

Turning to `Cc1cc(C(C)(C)C)cc(C)c1N`, the activity change (PNC), negative = inhibition was 15.5% (inactive).

In the case of `COc1cc(C(=S)N2CCOCC2)cc(OC)c1OC(=O)c1cc([N+](=O)[O-])cc([N+](=O)[O-])c1`, the activity change (PNC), negative = inhibition is 19.6% (inactive).

Regarding `CCCCN1C(=O)CCC(C(=O)O)C1c1ccc(OC)cc1` (stereo unspecified), the activity change (PNC), negative = inhibition was 36.8% (inactive).

`COc1cccc(/C=N/Nc2ncc(C(F)(F)F)cc2Cl)c1O`: the activity change (PNC), negative = inhibition is -85.6% (active).

Take `Cc1ccc(S(=O)(=O)N2CCC(C(=O)N[C@@H](C)C(=O)NCc3ccco3)CC2)cc1`: the activity change (PNC), negative = inhibition is 61.1% (inactive).

For the compound `CCCCn1c(SCC(=O)N2CCC(C(=O)OCC)CC2)nc2cc(S(N)(=O)=O)ccc21`, the activity change (PNC), negative = inhibition was -100% (active).

As for `Cc1cc(NS(=O)(=O)c2ccc(NC(=S)NC(=O)c3ccc(F)cc3Cl)cc2)no1`, the activity change (PNC), negative = inhibition was -22% (inactive).

Turning to `COc1ccc([C@H]2[C@H](C(C)=O)N3N=Cc4ccccc4C3C23C(=O)OC(C)(C)OC3=O)cc1` (stereo partly specified), the activity change (PNC), negative = inhibition was 11.5% (inactive).

Turning to `CCc1ccc(NC(=O)C(C)OC(=O)/C=C/c2cccc([N+](=O)[O-])c2)cc1` (stereo unspecified), the activity change (PNC), negative = inhibition was 10.2% (inactive).

For `COc1cccc(N2CCN(C3CC(=O)N(c4ccc(Cl)cc4)C3=O)CC2)c1` (stereo unspecified), the activity change (PNC), negative = inhibition is -3.5% (inactive).

For the compound `O=C(CN1CCOCC1)N1CCCc2c1c(=O)oc1ccc(OCc3ccccc3)cc21`, the activity change (PNC), negative = inhibition was -90.3% (active).

`CC(=O)Nc1cccc(NC(=O)c2c(-c3ccccc3)noc2C)c1`: the activity change (PNC), negative = inhibition was 19.7% (inactive).

As to `C=CCn1c(SCc2c(C)noc2C)nc2sc3c(c2c1=O)CCC(C)C3` (stereo unspecified), the activity change (PNC), negative = inhibition was -26.1% (inactive).

As to `CCc1nnc(NC(=O)CCN(c2ccc(C)cc2)S(=O)(=O)c2ccccc2)s1`, the activity change (PNC), negative = inhibition was 2.13% (inactive).

For the compound `COc1cc(/C=C2\SC(=S)N(Nc3ncc(C(F)(F)F)cc3Cl)C2=O)cc(OC)c1OC`, the activity change (PNC), negative = inhibition is 7.84% (inactive).

In the case of `Cc1ccc(O)c(-c2cc(C(=O)NCc3ccccc3)[nH]n2)c1`, the activity change (PNC), negative = inhibition is -13.6% (inactive).

Turning to `CCCCCOc1ccc(CSC2=NCCN2)cc1[N+](=O)[O-]`, the activity change (PNC), negative = inhibition is -84.7% (active).

As to `CNC(=O)NC(=O)C(OC(=O)c1cccc(S(=O)(=O)N2CCCCC2)c1)c1ccccc1` (stereo unspecified), the activity change (PNC), negative = inhibition was -3.58% (inactive).

`O=S(=O)(NCC1CCCO1)c1cnc(Cl)c(Cl)c1` (stereo unspecified): the activity change (PNC), negative = inhibition was -19.6% (inactive).

Consider `COC(=O)C1=C(Nc2ccc(C)cc2)C=C(C)C(C(=O)OC)C1c1ccc(F)cc1` (stereo unspecified), for which the activity change (PNC), negative = inhibition is -100% (active).

As for `COc1ccc(Br)cc1C(=O)Nc1cccc(C)c1C`, the activity change (PNC), negative = inhibition is -16.5% (inactive).

Consider `CCc1nccn1S(=O)(=O)c1cccc([N+](=O)[O-])c1`, for which the activity change (PNC), negative = inhibition is 10% (inactive).

Consider `O=C(Nc1ccc2c(c1)OCO2)c1ccc(N2C(=O)c3ccccc3C2=O)cc1`, for which the activity change (PNC), negative = inhibition is -11% (inactive).

As for `Cc1csc(=Nc2ccccc2)n1CCO`, the activity change (PNC), negative = inhibition is -25.4% (inactive).

For the compound `O=C(NNC1CC(=O)N(c2cccc(Cl)c2)C1=O)c1cccnc1` (stereo unspecified), the activity change (PNC), negative = inhibition was -121% (active).

Regarding `Cc1ccc(OCC(=O)N/N=C\c2ccco2)c(C)c1`, the activity change (PNC), negative = inhibition was 54.4% (inactive).

As to `Cc1cc(Nc2ccccc2)n(CCC#N)n1`, the activity change (PNC), negative = inhibition was -16.1% (inactive).

On to `Cn1c(=O)n(C)c2cc(C(=O)Nc3ccc4c(c3)OCO4)ccc21`, for which the activity change (PNC), negative = inhibition is -87% (active).

On to `O=c1oc2cc(O)ccc2cc1-c1ccc(F)cc1`, for which the activity change (PNC), negative = inhibition is 13% (inactive).

On to `CC(C)c1ccc(N2CC(C(=O)Nc3nccs3)CC2=O)cc1` (stereo unspecified), for which the activity change (PNC), negative = inhibition is 21.8% (inactive).

Consider `CCOc1ccccc1Nc1nnc(SCC(=O)Nc2cc(C)on2)s1`, for which the activity change (PNC), negative = inhibition is 1.96% (inactive).

For the compound `Cc1cc(Oc2ccccc2)nc(N2CCOCC2)n1`, the activity change (PNC), negative = inhibition is 31.1% (inactive).

For `Cc1ccc(/C(N)=N/OC(=O)COc2ccc(Cl)c(C)c2)cc1`, the activity change (PNC), negative = inhibition is 48.8% (inactive).

As to `COc1ccc(-c2cc(C(F)(F)F)n3nc(C(=O)N4CCOCC4)c(Cl)c3n2)cc1`, the activity change (PNC), negative = inhibition is -106% (active).

Take `O=C(CC(=O)N/N=C\c1cccc(Cl)c1Cl)NCc1ccccc1`: the activity change (PNC), negative = inhibition is 44.3% (inactive).

Consider `CCOC1CCCCC1NS(=O)(=O)c1ccc(Cl)cc1` (stereo unspecified), for which the activity change (PNC), negative = inhibition is 21.4% (inactive).

For the compound `CC(=O)c1ccc(NC(=S)NC(=O)CC(C)C)cc1`, the activity change (PNC), negative = inhibition is 18.7% (inactive).

For `Cc1cc(C)cc(NC(=S)NCCc2c[nH]c3ccccc23)c1`, the activity change (PNC), negative = inhibition is 22.2% (inactive).

Consider `Cc1onc(-c2ccccc2Cl)c1C(=O)NCCn1ccc2ccccc21`, for which the activity change (PNC), negative = inhibition was -12.7% (inactive).

Turning to `COc1ccc(Cc2nnc(N/N=C/c3ccccc3O)[nH]c2=O)cc1OC`, the activity change (PNC), negative = inhibition is -84.6% (active).

In the case of `O=C(CN1C(=O)NC2(CCCCCC2)C1=O)NCc1cccs1`, the activity change (PNC), negative = inhibition was -4.41% (inactive).

Consider `CCC(C)(C)C1CCC(=NNC(=O)c2ccc(Br)o2)CC1` (stereo unspecified), for which the activity change (PNC), negative = inhibition was -3.73% (inactive).
